# PfM18AAP inh – PfM18AAP enzyme inhibition; recombinant PfM18AAP, H-Glu-NHMec fluorogenic cleavage; inhibition, % at 7.35 µM; 290,000 compounds, 1.2% hits; AID 1822;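 active = inhibition above the campaign mean inhibition over all tested compounds plus 3 SD, cut at about 28% in these data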;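 note: 0% = plate median of test compound wells and 100% = 2 mM ZnCl2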
# A3A deaminase – human APOBEC3A DNA deaminase inhibition. P31941. recombinant A3A, FAM/TAMRA ssDNA deamination fluorescence. inhibition, % at 20 µM. 330,000 compounds, 0.41% hits. AID 493011;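 active = at least 40% inhibition at 20 µM here, with at most 30% in a related deaminase screen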;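 note: plate controls were A3A with DMSO for no effect and wells lacking A3A enzyme for full effect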
# ALR H2O2 inh – blocks human ALR sulfhydryl oxidase activity; purified ALR, DTT oxidation, H2O2 HRP-luminol luminescence; P55789; AID 485317; 290,000 compounds, 3.8% hits; inhibition, % (concentration not given with the values);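 active = mean replicate inhibition above about 79%, with every replicate also reaching it, limit read from the data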
# Yeast superoxide – lowers age-related superoxide in aged yeast cells. S. cerevisiae aged cells, superoxide DHE fluorescence; stronger effect = lower value. superoxide response (% of plate mean), % at 10 µM. 330,000 compounds, 0.18% hits. AID 2690;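 active = superoxide response under a set limit, about three screen SD below normal, cut at about 65% in these data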;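 note: yeast aged for seven days with compound at 30 °C before DHE staining; 100% = average MFI of all compound-treated wells on the plate with controls excluded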
# A3G deaminase – APOBEC3G (human) deaminase inhibition; recombinant A3G, ssDNA deamination FAM/TAMRA fluorescence; Q9HC16; 330,000 compounds, 0.28% hits; inhibition, % at 20 µM;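 active = inhibition of at least 40% at 20 µM, with no more than 30% in the related APOBEC3A deaminase screen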;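 note: plate controls were DMSO wells with A3G for no effect and wells lacking A3G enzyme for full effect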
# CendR NRP1 mod – modulators of CendR peptide binding to human neuropilin-1 | 360,000 compounds, 0.85% hits | inhibition, % at 25 µM | AID 602438 | FAM-RPARPAR peptide binding to NRP-1, fluorescence polarization | O14786;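 active = inhibition or corrected inhibition above about 18%, plus a signal ratio from 0.5 to 1.5, limit read from the data, passing the limit was not always enough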
# An asterisk follows results filed as active; . = no result shown. Hits are enriched below; roughly 5.2% of the tested compounds scored in any of these assays.
SMILES,PfM18AAP inh,A3A deaminase,ALR H2O2 inh,Yeast superoxide,A3G deaminase,CendR NRP1 mod
CS(=O)(=O)Cc1cc(Sc2ccccc2)nc(-c2ccncc2)n1,-6,-1,29,93,-5,23*
CCCOc1ccc(C2C(C(=O)OC)=CN(CCOC)C=C2C(=O)OC)cc1,-10,-2,-3,98,-6,28*
CCOc1ccc2[nH]c(=O)c(CN(CC3COCCO3)C(=O)C3CC3)cc2c1 (stereo not drawn),-9,-1,-3,103,-3,0
Cc1nnc(NC(=O)CSc2nnc(-c3ccccc3)n2C)s1,-4,2,-6,104,1,-1
N#C/C(=C\c1ccccc1)C(=O)OCC(=O)N1CCCC1,5,1,11,84,9,24*
O=C(NNc1cccc(Cl)n1)C(F)(F)F,27,5,47,91,-1,-25
C/C=C(\C)C(=O)NCCN1C2=NC[C@@H](Cc3ccccc3)N2C[C@@H]1Cc1ccc(OC)cc1,.,-1,-2,98,-3,2
COc1ccc(S(=O)(=O)N2CCC(C(=O)N[C@@H](C)C(=O)N3CCCC3)CC2)cc1,.,.,.,.,.,12
COc1ccc(N2CCN(C(CNC(=O)CC(C)(C)C)c3ccc4c(c3)OCO4)CC2)cc1 (stereo not drawn),3,-4,82*,95,-3,11
CCCCN1C(=O)NC(NC(=O)C2CC2)(C(F)(F)F)C1=O (stereo not drawn),-3,-5,0,100,-7,2
Cc1nn(-c2ncc(C(F)(F)F)cc2Cl)c(=O)n1-c1c(F)cccc1F,-8,2,-1,127,0,-1
O=C(COC(=O)CSc1ccc2ccccc2c1)NC1CCCC1,-1,0,100*,95,-6,-7
COc1ccc(NC2CCCN(C(=O)CSc3ccncc3)C2)cc1 (stereo not drawn),9,1,99*,100,1,23*
Oc1ccc(NC(=S)Nc2ccc(O)cc2)cc1,12,0,99*,90,-13,11
CC(=O)c1[nH]c(C)c(C(=O)N2CCCC(Nc3cccc(F)c3)C2)c1C (stereo not drawn),-7,0,75*,96,3,5
S=C(c1cn(Cc2ccc(Br)cc2)c2ccccc12)N1CCOCC1,-5,-1,7,86,-7,3
COC(=O)c1ccc(C(=O)OCCCc2nc3ccc(N)cc3[nH]2)cc1,-4,-4,90*,108,-8,-21
O=C(COC(=O)C1c2ccccc2Oc2ccccc21)NC1CCS(=O)(=O)C1 (stereo not drawn),-8,1,7,103,-4,3
O=C(/C=C/c1ccco1)NC(=S)Nc1cccc(C(=O)O)c1,19,84,96*,96,53,-64
O=C1c2c(O)cccc2C(C2OC(CO)[C@@H](O)[C@H](O)[C@H]2O)c2cc(CO)cc(O)c21 (stereo partly drawn),.,-3,-7,108,-5,37*
COc1ccc(C(=O)Nc2ccc(S(=O)(=O)Nc3nccc(C)n3)cc2)cc1,0,-5,.,105,-10,14
Cc1c(Cc2ccccc2)sc(N)c1C(N)=O,42*,-2,11,96,9,.
COc1ccc(-c2ccc3c(c2)[C@@H]2C[C@H](N(C)C(=O)Nc4ccccc4)[C@H]([C@H](C)O)C(=O)N2CC3)cc1,.,.,.,.,.,-26
O=C(O)/C=C/c1ccc2c(-c3ccccc3)onc2c1,9,-3,93*,97,-4,-18
CCn1c(SCC(=O)N/N=C/C(C)=C/c2ccco2)nnc1-c1ccccc1,4,-2,-60,121,-2,-17
SMILES,PfM18AAP inh,A3A deaminase,ALR H2O2 inh,Yeast superoxide,A3G deaminase,CendR NRP1 mod
Cc1nn(C)c2c1NC(=O)CS2,.,.,.,.,.,7
Cn1c(=NC(=O)COc2ccccc2)sc2ccccc21,-6,2,-11,79,-4,26*
O=C(NCc1ccc2c(c1)OCO2)c1ccccc1Cl,.,8,-7,96,0,8
Cc1cc(=O)[nH]c(SCC(=O)c2ccc(C(C)C)cc2)n1,4,-2,98*,74,-4,19
N#CC1=C(N)N=C(SCc2ccccc2)C(C(N)=O)C12CCCCC2 (stereo not drawn),-1,0,-8,77,-9,-4
O=C1CCC(C(=O)N2CCCC(Nc3ccc(F)cc3)C2)=NN1 (stereo not drawn),2,2,82*,92,-5,15
Cc1cc(-c2csc(N)n2)c(C)n1CCc1ccccc1,9,-1,-15,107,3,-22
CCc1ccccc1Nc1ccc(C(=O)O)cc1N,3,-4,99*,79,-4,21
CCCCNC(=O)CSc1nc(CCC)nc2ccccc12,2,2,-7,89,-3,6
Cn1cc(C(=O)N/N=C/C2=C(N3CCOCC3)C(=C\c3ccccc3)/CC2)ccc1=O,13,-9,89*,103,-8,-37
CCN1CCN(C(=O)C(NS(=O)(=O)c2ccc3nc(C)sc3c2)C(C)C)CC1 (stereo not drawn),-6,-3,92*,101,-8,-8
COc1ccc(/C=C/C(=O)O)cc1S(=O)(=O)Nc1ccc2c(c1)OCO2,1,7,3,93,-2,26*
Cc1nnc2n1NC(c1ccc(Cl)cc1)C(C(=O)N(C)C1CCCCC1)S2 (stereo not drawn),0,-2,-2,94,-6,9
O=C(NNC(=S)Nc1ccccc1)C1CC1,6,9,45,96,-5,-9
CCOC(=O)c1ccc(NC(=O)CSC2=NC(=O)C(CC)C(=O)N2)cc1 (stereo not drawn),22,-1,99*,94,-4,11
COc1cccc(NC(=O)CSCc2cc(=O)n3ccsc3n2)c1,-7,-3,99*,111,-3,1
COc1ccc(CSCC(=O)Nc2ccc(S(=O)(=O)N3CCCCCC3)cc2)cc1,-2,2,.,79,-1,2
COc1ccc(NC(=O)Nc2ncccc2C)cc1,-4,-1,-27,87,-9,-10
COc1cc([N+](=O)[O-])cc(CN2CCCCC2)c1O,-3,0,98*,91,-4,0

# Screening results as filed in PubChem BioAssay.
